# Screens (PubChem BioAssay)
# p53null 39C tox: kills p53 null cells at the nonpermissive temperature. Potency, µM (top dose mostly 46.1 µM), without a hit: at the top dose activity, negative = cell killing, most hits filed as cytotoxic. hit rate 0.97% among 55,000. AID 904. H1299 p53-null (neo) cells, 39C, ATPlite viability, 24 h;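 also: potency is read from the fitted curve at half-maximal effect; 0% = DMSO only and -100% = full killing by 100 µM tamoxifen; nearly all actives have a fitted effect of over 50% in size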
#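 H1299 lung cancer cells, p53-null (H1299-neo) or expressing p53 A138V (H1299-p53A138V), were plated overnight at 37C, then exposed to compounds at up to 46 uM for 24 hr at 39C. Viability was read by ATP-based luminescence.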
# mTORC1 inh: mTORC1 pathway inhibition measured by phospho-rpS6 | AID 493208 | Tsc2-/- p53-/- MEF, phospho-rpS6 immunofluorescence/PI, 24 h | Potency, µM (top dose mostly 38.3 µM), for inactives: at the top dose activity change, negative = inhibition, most hits filed as inhibitors | hit rate 0.78% among 44,000;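 also: potency is read from the fitted curve at half-maximal effect; plate controls were DMSO for no effect and rapamycin for full effect; nearly all actives have a fitted effect of over 50% in size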
#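 Compounds act on Tsc2-/-, p53-/- fibroblasts carrying an empty vector for 24 h before fixation and dual staining for phospho-S6 and DNA (propidium iodide). Values are percentages of cells above a rapamycin-defined pS6/PI threshold.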
# OvCa metastasis: inhibitors of ovarian cancer cell adhesion and invasion in omental model; SKOV3ip1-GFP adhesion/invasion on 3D omental model, fluorescence; Potency, µM (series often up to 45.8 µM), without a hit: top-dose activity change, negative = inhibition, most hits filed as inhibitors; hit rate 0.1% among 46,000; AID 1963576;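 also: potency is read from the fitted curve at half-maximal effect; plate controls were DMSO wells for no effect and tomatine positive control wells for full effect; nearly all actives have a fitted effect of over 65% in size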
#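 qHTS, 4-pt dose (0.36-46 umol/L); SKOV3ip1-GFP, 1,200 cells/well, no FBS; primary omental fibroblast/mesothelial co-culture 48 h pre-grown; 2 h RT + 16 h 37 C; PBS wash, 4% PFA; GFP count 488/509 nm.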
# PMP22 txn: modulators of PMP22 gene transcription in S16 Schwann cells | S16 Pmp22-F2sN Schwann cells, FLuc/NLuc coincidence luminescence, 24 h | Potency, µM (series often up to 57.5 µM), for the others: top-dose activity change, negative = inhibition, most hits filed as inhibitors | hit rate 2% among 43,000; active = clear falling dose curves in both reporters; inconclusive = both reporters move, but less clearly or upward; inactive = either reporter flat; the % is the NLuc reporter signal; also: potency is read from the fitted curve at half-maximal effect; % is scaled to controls: 0 for no effect and ±100 for the full control effect
#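 qHTS, 1536-well. Cells seeded, compounds added by pin tool, 24 h 37C. Nano-Glo reagent 1 (lysis/FLuc), 10 min RT, read; Stop&Glo, 10 min RT, read NLuc.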
# S16 viability: S16 Schwann cell cytotoxicity; S16 Pmp22-F2sN Schwann cells (luciferase reporters placed in the Pmp22 gene) viability, CellTiter-Glo, 24 h; Potency, µM (doses to about 57.5 µM), without a hit: top-dose activity change, negative = cytotoxicity, hits mostly cytotoxic; hit rate 0.48% among 43,000; AID 1508642; also: potency is read from the fitted curve at half-maximal effect; % is scaled to controls: 0 for no effect and ±100 for the full control effect; nearly all actives have a fitted effect of over 65% in size
#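 S16 Schwann cells carrying the Pmp22-F2sN reporter, seeded in 1536-well format, were exposed to library compounds for 24 h at 37C. Viability was read as CellTiter-Glo luminescence after 15 min at room temperature.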
# p53null 32C tox: selectivity test: cytotoxicity in p53 null cells, permissive temperature. H1299-neo p53 null cells, ATP luminescence, 24 h, 32C. Potency, µM (doses to about 46.1 µM), for the others: top-dose activity change, negative = cytotoxicity, most hits filed as cytotoxic. hit rate 0.62% among 55,000. AID 903;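 also: potency is read from the fitted curve at half-maximal effect; 0% = DMSO only and -100% = full killing by 100 µM tamoxifen; nearly all actives have a fitted effect of over 55% in size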
#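 H1299-neo (p53-null) cells, 600/well, were pre-incubated overnight at 37C, then exposed to compounds at up to 46 uM for 24 hr at 32C. Viability was measured as ATP content by luminescence, and AC50 values came from Hill fits.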
# NLuc sat counter: inhibits NanoLuc at saturating substrate, PMP22 counter-screen; Potency, µM (series often up to 57.5 µM), for inactives: at the top dose activity change, negative = inhibition, usual class: inhibitors; hit rate 4% among 690; shares compounds with PMP22 txn; Secreted NLuc enzyme (filtered S16 cell medium), Nano-Glo luminescence; also: potency is read from the fitted curve at half-maximal effect; % is scaled to controls: 0 for no effect and ±100 for the full control effect
# NLuc Km ctr: NanoLuc inhibition at Km substrate, PMP22 artifact check | shares compounds with PMP22 txn | secreted NLuc enzyme, coelenterazine luminescence, Km conditions | Potency, µM (top dose mostly 57.5 µM), without a hit: at the highest dose activity change, negative = inhibition, hits mostly inhibitors | hit rate 5% among 690 | AID 1508639; also: potency is read from the fitted curve at half-maximal effect; % is scaled to controls: 0 for no effect and ±100 for the full control effect
# FLuc counter: inhibits firefly luciferase, PMP22 counter-screen; shares compounds with PMP22 txn; purified P. pyralis FLuc, luminescence, 10 min; Potency, µM (titrated, usually from 57.5 µM), inactives show at the highest dose activity, negative = inhibition, actives largely listed as inhibitors; 690 tested, under 10 active; AID 1508640; also: % of control where 0% means no effect
# Target sequence (P08659 whole entry, looked up): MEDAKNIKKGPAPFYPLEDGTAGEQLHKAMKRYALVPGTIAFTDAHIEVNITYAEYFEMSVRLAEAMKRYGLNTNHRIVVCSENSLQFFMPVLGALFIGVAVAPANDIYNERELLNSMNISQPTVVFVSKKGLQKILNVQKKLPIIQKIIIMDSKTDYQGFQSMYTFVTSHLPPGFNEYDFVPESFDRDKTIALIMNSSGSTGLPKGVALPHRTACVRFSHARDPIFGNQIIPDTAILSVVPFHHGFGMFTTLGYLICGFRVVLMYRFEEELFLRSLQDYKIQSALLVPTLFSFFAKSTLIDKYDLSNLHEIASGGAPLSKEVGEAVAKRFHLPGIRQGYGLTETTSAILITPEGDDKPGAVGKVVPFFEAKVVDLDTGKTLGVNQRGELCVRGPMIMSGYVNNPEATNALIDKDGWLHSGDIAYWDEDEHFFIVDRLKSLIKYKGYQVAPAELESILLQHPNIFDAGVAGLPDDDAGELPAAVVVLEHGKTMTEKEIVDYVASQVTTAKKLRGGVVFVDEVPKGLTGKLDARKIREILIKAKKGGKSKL
# S16 F2sN tox cnf: S16 Schwann cell cytotoxicity, confirmatory; hit rate 7% among 690; S16 Schwann cells viability, CellTiter-Glo ATP luminescence, 24 h; shares compounds with PMP22 txn; Potency, µM (series often up to 57.5 µM), for the others: at the top dose activity change, negative = viability loss, most hits filed as cytotoxic; also: potency is read from the fitted curve at half-maximal effect; % is scaled to controls: 0 for no effect and ±100 for the full control effect
# PMP22 txn conf: confirmation of modulators of PMP22 gene transcription in S16 cells; shares compounds with PMP22 txn; S16 Schwann cells Pmp22-F2sN, dual luciferase, 24 h; Potency, µM (titrated, usually from 57.5 µM), without a hit: at the highest dose activity change, negative = inhibition, usual class: inhibitors; hit rate 22% among 690; AID 1508646; active = clear falling dose curves in both reporters; inconclusive = both reporters move, but less clearly or upward; inactive = either reporter flat; the % is the FLuc reporter signal; also: potency is read from the fitted curve at half-maximal effect
# PMP22 prot conf: confirmation of modulators of rat PMP22 protein expression; shares compounds with PMP22 txn; S16 Schwann cells Pmp22-HiBiT, luminescence, 48 h; Potency, µM (series often up to 27.9 µM), inactives show at the top dose activity change, negative = inhibition, hits mostly inhibitors; 95 tested, under 10 active; AID 1508647
# Target sequence (P25094 whole entry, looked up): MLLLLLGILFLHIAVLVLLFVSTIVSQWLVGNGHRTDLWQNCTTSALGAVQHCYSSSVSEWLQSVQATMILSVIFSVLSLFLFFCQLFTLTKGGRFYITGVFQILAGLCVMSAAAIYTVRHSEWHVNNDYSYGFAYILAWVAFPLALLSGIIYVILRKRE
# Starred values were filed as active, the others as inactive; i = inactive; ? = inconclusive; . = no result given; [ ] = another dose, or the depositor's remark. Compounds with a hit are over-represented: about 3.1% of the library has one in this group of screens. Unless noted, calls follow the shape of the dose curve; as a rule, active = well fitted curve in the direction sought with a large enough effect; inconclusive = small, poorly fitted or top-dose-only effect, or another doubt; inactive = no such curve, though single readings can be large; an effect the other way counts as inactive or inconclusive.
SMILES,p53null 39C tox,mTORC1 inh,OvCa metastasis,PMP22 txn,S16 viability,p53null 32C tox,NLuc sat counter,NLuc Km ctr,FLuc counter,S16 F2sN tox cnf,PMP22 txn conf,others
Cn1c(=O)c2c(-c3ccccc3Br)n(C(C)(C)C)cc2n(C)c1=O,-9%,-7%,7%,16µM*,1%,5%,?,-16%,3%,?,-22%,
COc1cccc(-c2ccc(NC(=O)C3=C(C(=O)O)CCC3)c(F)c2)c1,.,.,11%,.,.,.,.,.,.,.,.,
O=C(CSc1nc2c([nH]c3ccccc32)c(=O)n1-c1cccc(Cl)c1)c1ccccc1,-4%,-4%,i,14µM*,5%,3%,-2%,1%,-3%,-15%,12µM*,PMP22 prot conf=?
C[N+]1(C)[C@@H]2C[C@@H](OC(=O)C(O)(c3cccs3)c3cccs3)C[C@H]1[C@@H]1O[C@@H]12,.,.,6%,.,.,.,.,.,.,.,.,
CC(=O)Nc1ccc(NC(=O)c2nc(SCc3ccccc3C)ncc2Cl)cc1,-6%,-6%,-9%,?,6%,-10%,.,.,.,.,.,
CCc1ccccc1NC(=O)c1ccc2nc(C(C)C)oc2c1,11%,-9%,?,17µM*,?,2%,?,?,-6%,-14%,-9%,
CCC(Sc1nncn2c1cc1occc12)C(=O)Nc1ccc(C)c(Cl)c1 (configuration not stated),6%,0%,4%,17µM*,?,6%,?,?,-16%,-5%,?,
COc1cccc(Cn2c(CNC(=O)c3cc([N+](=O)[O-])ccc3Cl)nc3cccnc32)c1,48%,-1%,-62%,13µM*,2%,6%,-4%,-4%,-2%,7%,4%,
Cc1ccc(C)c(NC(=O)Cn2c(=O)n(Cc3ccco3)c(=O)c3oc4ccccc4c32)c1,-1%,5%,4%,12µM*,-2%,2%,-17%,3%,0%,-24%,?,
Cn1c(=O)n(-c2ccc3c(c2)OCO3)c2nc(-c3ccc(Cl)cc3)nc(C(N)=O)c21,0%,-2%,i,?,23%,-2%,-4%,-1%,4%,-9%,-27%,
COC(=O)c1ccccc1NC(=O)CSc1c2c(nc3ccc(Cl)cc13)CCCC2,-7%,0%,5%,18µM*,17%,22%,-15%,4%,6%,?,?,
O=C(Cn1ncc2c([nH]c3ccccc32)c1=O)Nc1cccc(C(F)(F)F)c1,-11%,1%,-1%,20µM*,-20%,-7%,-8%,4%,6%,-10%,-56%,
CCN1CCN(CC(=O)Nc2ccc(-c3cccc4c(=O)cc(N5CCOCC5)oc34)c3sc4ccccc4c23)CC1,.,.,15%,.,.,.,.,.,.,.,.,
CCCNC(=O)c1ccc(-n2c(-c3ccccc3)cc3c2CCCCC3)cc1,64%,-18%,?,?,0%,11%,.,.,.,.,.,
CCCCc1nc2cc(C=CC(=O)NO)ccc2n1CCN(CC)CC,.,.,-10%,.,.,.,.,.,.,.,.,
CCOc1ccccc1N1CC(c2nc3ccccc3n2CCCOc2ccccc2OC)CC1=O (configuration not stated),-11%,-13%,1%,-21%,3%,-2%,.,.,.,.,.,
CCC(=O)Oc1ccc(/C=C(\C#N)c2nc3ccccc3[nH]2)cc1OC,?,16%,2%,?,0%,-13%,.,.,.,.,.,
CCOC(=O)c1cc2c(=O)n3ccccc3nc2n(C)c1=NC(=O)c1c(-c2c(F)cccc2Cl)noc1C,3%,-12%,3%,2.1µM*,0%,1%,?,-17%,5%,12%,-17%,
CCc1ccc(-c2nc(CN3CCC(C(=O)NCCc4ccc(Cl)cc4)CC3)c(C)o2)cc1,-17%,-4%,5%,16µM*,16%,1%,-7%,2%,-13%,?,?,
O=C1NC(=O)C(=Cc2ccc3nccc(-c4ccncc4)c3c2)S1,.,.,-15%,.,.,.,.,.,.,.,.,
CCc1nnc(NC(=O)c2nc(S(C)(=O)=O)ncc2Cl)s1,-11%,?,-8%,9.5µM*,?,6%,?,?,-4%,?,14µM*,PMP22 prot conf=?
CCOC(=O)c1c(C)[nH]c(CCC(=O)NCCCN2CCN(c3cc(Cl)ccc3C)CC2)c1C,-36%,?,?,15µM*,?,12%,-11%,4%,-3%,?,?,
Cc1ccc(S(=O)(=O)Nc2nc3ccccc3nc2Nc2ccc3nsnc3c2)cc1,.,.,-10%[23.2 µM],.,.,.,.,.,.,.,.,
